Results on 43 sequences are retold here after publication PMC7819943, “Rice protein-binding microarrays: a tool to detect cis-acting elements near promoter regions in rice”.

Over roughly 68,000 sequences, “fluorescence intensity (a.u.)” has its median near 9,100; the highest 2% begin near 16,000. The entries come from a sample that favours the highest values as a whole.

Chain of OsWRKY34 (Q0JBA9 entry or part of it): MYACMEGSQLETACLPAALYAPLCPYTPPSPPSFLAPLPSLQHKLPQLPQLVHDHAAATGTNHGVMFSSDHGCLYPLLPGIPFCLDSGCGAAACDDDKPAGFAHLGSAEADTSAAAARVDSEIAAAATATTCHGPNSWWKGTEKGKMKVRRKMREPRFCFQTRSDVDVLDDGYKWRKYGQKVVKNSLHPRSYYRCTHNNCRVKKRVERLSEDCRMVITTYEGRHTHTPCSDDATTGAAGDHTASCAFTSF

This experiment addresses OsWRKY34 (Oryza sativa, UniProt Q0JBA9 1-250). Description: protein-binding microarray (RPBM); PBS, 2% BSA, 51.3 ng/ul salmon testes DNA, 50 uM zinc acetate, 200 nM TF, 25 C, 1 h; high values mean tight binding. Conditions: protein: recombinant; tags: N-terminal polyhistidine and DsRed monomer fusion (pET32a); label: CyDye5-dUTP incorporated in the synthesized complementary strand; 3' TTTTT single-stranded linker to array surface; dsDNA, one strand shown. In short, it runs like this:
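Binding signal is defined as the fluorescence intensity of each feature in arbitrary units, read on an Axon 4000B scanner. Transcription factors with N-terminal polyhistidine and DsRed fusions came from E. coli BL21-CodonPlus and were purified on Ni–NTA. They were incubated at 200 nM for 1 h at 25 °C on a custom Agilent array that had been made double-stranded with Cy5-dUTP, with 50 µM zinc acetate present, and the array was washed.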
Consider “TGACATTTAAATTCTGTTTCTCTCTTTGTGTTTTAGTTCCCGGAGTCACCTAGTGCAG”, for which the binding signal is 9720 fluorescence intensity (a.u.).

In the case of “AACATTTATTTCCATATCTTCATATATGGTTCCATATGAACGGAGTCACCTAGTGCAG”, the binding signal is 8400 fluorescence intensity (a.u.).

In the case of “TTGACTTTTGCTTGCACTGTTTGATTACTCGTCTTATTAACGGAGTCACCTAGTGCAG”, the binding signal is 8670 fluorescence intensity (a.u.).

Take “TTAAACTGTATACCGTCGCTCGCGTCGCGCGCCGTTGACGCGGAGTCACCTAGTGCAG”: the binding signal is 9730 fluorescence intensity (a.u.).

In the case of “CTCTATATAAGCCCCACAATGCCCACCACCAGCTTGTCACCGGAGTCACCTAGTGCAG”, the binding signal was 8230 fluorescence intensity (a.u.).

Turning to “CTCTCTCTCTCTCTGCAGCTAGGCCATATGCATCTCTCCTCGGAGTCACCTAGTGCAG”, the binding signal is 9070 fluorescence intensity (a.u.).

For “CCTTGTATTCGGCCCGCACACGCCAACCTGTCCTGTTCTGCGGAGTCACCTAGTGCAG”, the binding signal was 9600 fluorescence intensity (a.u.).

For “ATATATATATATATATATATATATATATATACACACACACCGGAGTCACCTAGTGCAG”, the binding signal is 22200 fluorescence intensity (a.u.).

On to “ATTTGTATTTGTTTTTTGTTTGTTAGTATTAGGGTGCTTTCGGAGTCACCTAGTGCAG”, for which the binding signal is 9720 fluorescence intensity (a.u.).

With “AAATCCCCTTGTTACCGCGCGTTGTTTGGTTGTACCGCGCCGGAGTCACCTAGTGCAG”, the binding signal was 16600 fluorescence intensity (a.u.).

As for “TGGTTTGCGGTGGTGCGCGCGCGGCTTCTTCTCGGGGTGGCGGAGTCACCTAGTGCAG”, the binding signal is 9070 fluorescence intensity (a.u.).

With “CTCTCCTCTCCGGTCATCTCATATATACGTATCTATATCGCGGAGTCACCTAGTGCAG”, the binding signal was 8520 fluorescence intensity (a.u.).

As to “GTCCCTAAATATTTGACGCCGTTGACTTTTTTAAACATGTCGGAGTCACCTAGTGCAG”, the binding signal was 28500 fluorescence intensity (a.u.).

“CTCCCTTCGTTTCGAAATGTTTGACGCCGTTGACTTTTTACGGAGTCACCTAGTGCAG”: the binding signal was 22800 fluorescence intensity (a.u.).

Turning to “GTTTTTGTGCTTGGTGGTGGTGGTGGGTGATTTGCAGGGGCGGAGTCACCTAGTGCAG”, the binding signal is 31700 fluorescence intensity (a.u.).

For “ACGTGGAGTCACGTGACTGGGCCGTGCCACTTTTTTTTATCGGAGTCACCTAGTGCAG”, the binding signal is 9360 fluorescence intensity (a.u.).

For “AATCGTTTTCTTTCTTGTCTTCAAACTTATTTTCCCGTTTCGGAGTCACCTAGTGCAG”, the binding signal is 9600 fluorescence intensity (a.u.).

For “TCGTCGTGTTCGTGTTTTTTTTCTTCCAATCTGCGCGCGTCGGAGTCACCTAGTGCAG”, the binding signal is 8990 fluorescence intensity (a.u.).

For the sequence “TGGCTTATCTCGTTTTGTATATCATCTTCTTAATCTTTTTCGGAGTCACCTAGTGCAG”, the binding signal was 10500 fluorescence intensity (a.u.).

For the sequence “ACCGACTCAAAAACCTAACGGCACTTTTTTTATTTTCAACCGGAGTCACCTAGTGCAG”, the binding signal is 10600 fluorescence intensity (a.u.).

“CCTCTCGGGCGCCTCTCCTCTCCATCATTCCTCCCACTGCCGGAGTCACCTAGTGCAG”: the binding signal was 9880 fluorescence intensity (a.u.).

Consider “AGATGACGCCGTTGACTTTTTCTTACATATTTGACCATTCCGGAGTCACCTAGTGCAG”, for which the binding signal is 25400 fluorescence intensity (a.u.).

As for “CCCGCTGGTGCACTTCAACGCTACTCCTCTTCGCCGCCAACGGAGTCACCTAGTGCAG”, the binding signal was 9270 fluorescence intensity (a.u.).

Consider “GGTCTGGTTTTATCGGTTTATATGTGTGTGTTTTTTTTGTCGGAGTCACCTAGTGCAG”, for which the binding signal was 33500 fluorescence intensity (a.u.).

On to “TTTCCTTTACTTTGGTGGTTCTTTTTTTTTTCTTTGTTTCCGGAGTCACCTAGTGCAG”, for which the binding signal was 11400 fluorescence intensity (a.u.).

Consider “CCATCATATTTGACTATTTTCAGGTGTTAGTTTGGACGATCGGAGTCACCTAGTGCAG”, for which the binding signal was 9210 fluorescence intensity (a.u.).

“CAGTTTCATCCCTAGGTGGTGGTGGCGGTGCGTGGAGTGACGGAGTCACCTAGTGCAG”: the binding signal was 16600 fluorescence intensity (a.u.).

Take “TCCGTTTCGGAATGTTTGACGCCGTTGACTTTTTATTACACGGAGTCACCTAGTGCAG”: the binding signal is 25400 fluorescence intensity (a.u.).

Regarding “GGGGTTATGGTGGATTTGGTGCTTTGGGGCATTATGTTTACGGAGTCACCTAGTGCAG”, the binding signal was 13800 fluorescence intensity (a.u.).

On to “ACTCCATATCGCTTCGCGATTTTTTGTTGACCAAATCAATCGGAGTCACCTAGTGCAG”, for which the binding signal is 9610 fluorescence intensity (a.u.).

Take “AAATGTTTGACACCGTTGATTTTTTAGCGCATGTTTGACCCGGAGTCACCTAGTGCAG”: the binding signal was 8840 fluorescence intensity (a.u.).

On to “CTACTTTACCAGCTCATCTATCACATCTTAACTGTATTTTCGGAGTCACCTAGTGCAG”, for which the binding signal was 10300 fluorescence intensity (a.u.).

Regarding “GCTTGCTTGCTTGTTGCTTCCATTCCATTCCATTCCACACCGGAGTCACCTAGTGCAG”, the binding signal is 10400 fluorescence intensity (a.u.).

Regarding “GTTGTTCTTGGCGGCTAGGTCGTGGGGTTTTCTTGTTTCGCGGAGTCACCTAGTGCAG”, the binding signal was 22800 fluorescence intensity (a.u.).

As for “TTGAATTGAATTATTATGCTCATCGCTTTCGCATAACCTCCGGAGTCACCTAGTGCAG”, the binding signal was 8320 fluorescence intensity (a.u.).

Consider “CGTGGGGTTTTCTTGTTTCGGAGGTAGGGAGAGGTTTCGTCGGAGTCACCTAGTGCAG”, for which the binding signal was 11900 fluorescence intensity (a.u.).

Consider “TCCGTCCATCCTCACTATCATTAGTACTACTGGTTCTTCTCGGAGTCACCTAGTGCAG”, for which the binding signal was 12200 fluorescence intensity (a.u.).

Turning to “TGCTCCGACCACTGCCCACCCCGCTCCACCGGCTAGAGAGCGGAGTCACCTAGTGCAG”, the binding signal was 9120 fluorescence intensity (a.u.).

As to “GACGGGTGTTTCTAGGGTTAAGGTTAGGTTTTTTTTTTGACGGAGTCACCTAGTGCAG”, the binding signal was 9680 fluorescence intensity (a.u.).

In the case of “TGCACCGCGCGCAGGGTAGGGTGGGCGTCCTTGCCATTGTCGGAGTCACCTAGTGCAG”, the binding signal is 8740 fluorescence intensity (a.u.).

Consider “CTACCGCATCCCCTCCCTCTCTCGGCGAGCCGAATCCATGCGGAGTCACCTAGTGCAG”, for which the binding signal was 8270 fluorescence intensity (a.u.).

“CAGTGTATATTTCAGTGTATATTTGGTAGATTTGGTAGTACGGAGTCACCTAGTGCAG”: the binding signal is 8310 fluorescence intensity (a.u.).

Consider “TTCACGTGTGTTTTGTGTAGTTTTCTACCAGTTTGTTGAACGGAGTCACCTAGTGCAG”, for which the binding signal is 8470 fluorescence intensity (a.u.).
